Sampled rows, rich in hits. Any-hit rate of the full collection: about 2.9%.
ADAM17 inh – ADAM17 inhibitors, primary screen, biochemical, QFRET; Disintegrin and metalloproteinase domain-containing protein 17 (Homo sapiens), P78536; AID 720648, 2013; recombinant ADAM17, EDANS/DABCYL FRET peptide cleavage; inhibition, % at 6.95 µM; 370,000 compounds, 0.83% hits;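 active = inhibition above the mean of compounds lying between control limits plus 3 SD, set per campaign, cut at about 8.5% in these data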;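 also: 0% = DMSO-only wells as the low control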
PLCg1 inh – PLC-gamma1 enzyme inhibitors, primary screen, biochemical, fluorescence, purified enzyme. AID 720700, 2013. fluorogenic substrate. inhibition, % at 12.2 µM. 370,000 compounds, 0.84% hits; in the data active = inhibition above about 9.5%
ADAM10 inh – human ADAM10 inhibitors, primary screen, biochemical, QFRET, HTS; Disintegrin and metalloproteinase domain-containing protein 10 (Homo sapiens), O14672; recombinant ADAM10, EDANS/DABCYL FRET peptide cleavage, 3 h; inhibition, % at 7 µM; 370,000 compounds, 0.62% hits;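 active = inhibition above a per-campaign cutoff equal to the mean of compounds falling between control-based bounds plus 3 SD, cut at about 20% in these data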;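 also: 0% = DMSO wells while the 100% control is not disclosed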
proKLK7 act – proKLK7 zymogen activators, primary screen, biochemical, fluorescence intensity. Kallikrein-7 (Homo sapiens), P49862. purified proKLK7, EDANS-DABCYL substrate fluorescence; 100% is mature enzyme control, 0% vehicle. activation, % at 7 µM. 370,000 compounds, 0.9% hits. AID 652039, 2013;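 active = activation above the mean of all tested compounds plus 3 SD, computed per campaign excluding outliers beyond control limits, cut at about 13% in these data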
Target sequence (P49862 whole entry, looked up): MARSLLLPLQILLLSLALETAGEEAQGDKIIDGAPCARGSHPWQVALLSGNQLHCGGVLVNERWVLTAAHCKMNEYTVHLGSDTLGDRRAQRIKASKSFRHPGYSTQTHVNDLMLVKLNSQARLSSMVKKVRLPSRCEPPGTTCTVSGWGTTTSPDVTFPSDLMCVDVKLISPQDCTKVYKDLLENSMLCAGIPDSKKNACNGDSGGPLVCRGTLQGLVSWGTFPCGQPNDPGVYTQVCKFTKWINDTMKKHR
PLC-beta3 inh – human PLC-beta3 inhibitors, primary screen, biochemical, fluorescence | 1-phosphatidylinositol 4,5-bisphosphate phosphodiesterase beta-3 (Homo sapiens), Q01970 | Purified PLC-beta3, fluorogenic substrate | inhibition, % at 12.2 µM | 370,000 compounds, 0.18% hits | AID 720704, 2013; in the data active = inhibition above about 11%;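 also: 0% = median of compound wells on plate and 100% = full blocker control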
KLK7 act conf – proKLK7 zymogen activators, confirmation, biochemical, fluorescence intensity, triplicate; shares compounds with proKLK7 act; activation, % at 7 µM; 3,200 compounds, 68% hits; purified proKLK7, EDANS-DABCYL substrate fluorescence; scaled: vehicle 0, mature enzyme 100;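 active = activation, as change over the incubation, above the mean of all tested compounds plus 3 SD, cut at about 13% in these data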
EDANS interfere – EDANS-DABCYL substrate optical interference, artefact control for kallikrein-7 zymogen activator project, biochemical, fluorescence intensity, high throughput | shares compounds with proKLK7 act | no enzyme, 4 h; solvent 0%, active enzyme control 100% | activation, % at 7 µM | 3,200 compounds, 80% hits | AID 686952, 2013;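 active = activation above the all-compound mean plus 3 SD, ignoring values outside control-based bounds, cut at about 4.8% in these data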;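 also: value is the 4 h activation minus the activation read at time zero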
EDANS interf – optically interferes with EDANS-DABCYL fluorescence, kallikrein-7 activator counter-screen; 250 compounds, 20% hits; AID 720493; EDANS-DABCYL peptide fluorescence interference, no enzyme; shares compounds with proKLK7 act; EC50, µM;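 active = compounds that raise the fluorescence signal in this interference counterscreen, with EC50 at or below 10 µM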;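 also: intact quenched peptide substrate alone read at 355 nm excitation and 520 nm emission; signal is fluorescence gain from T0 to T4 after four hours at room temperature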
* marks the source's active call; other numbers are inactive results; ! = a repeat was not active.

Screening COc1cccc(-c2cnc3cccnn23)c1 returned ADAM17 inh -351, PLCg1 inh inactive, ADAM10 inh inactive, proKLK7 act 46*, PLC-beta3 inh inactive, KLK7 act conf 39* and EDANS interfere 45*.
`Cc1oc2c(C)c3oc(=O)c(CCC(=O)NCCCCCC(=O)O)c(C)c3cc2c1C` gave ADAM17 inh -91, PLCg1 inh -427, ADAM10 inh -196, proKLK7 act 21*, PLC-beta3 inh inactive, KLK7 act conf 14*, EDANS interfere 9.3* and EDANS interf >69.
Screening CCOc1cc(C2C(C(=O)N3CCCCC3)=C(C)NC3=C2C(=O)CCC3)cc(Br)c1O (stereo not drawn) returned ADAM17 inh -50, PLCg1 inh -119, ADAM10 inh -151, proKLK7 act 15*, PLC-beta3 inh -181, KLK7 act conf 8 and EDANS interfere 15*.
CCOCCCNc1nc2nc3ccc(C)cn3c(=O)c2cc1C(=O)NCC1CCCO1 (stereo not drawn) was read as ADAM17 inh inactive, PLCg1 inh -462, ADAM10 inh inactive, proKLK7 act 55*, PLC-beta3 inh inactive, KLK7 act conf 16* and EDANS interfere 26*.
`Nc1ccc(-c2nc3cc(N)ccc3s2)cc1` gave ADAM17 inh -97, PLCg1 inh inactive, ADAM10 inh -290, proKLK7 act 52*, PLC-beta3 inh inactive, KLK7 act conf 16* and EDANS interfere 67*.
Screening Nc1cc(OC(=O)c2cccs2)nn1S(=O)(=O)c1ccc(F)cc1 returned ADAM17 inh 0, PLCg1 inh 1, ADAM10 inh 5, proKLK7 act 0 and PLC-beta3 inh 1.
Screening COC(=O)C(C)Oc1ccc2cc(-c3ccccc3)c(=O)oc2c1 (stereo not drawn) returned ADAM17 inh inactive, PLCg1 inh inactive, ADAM10 inh inactive, proKLK7 act 16*, PLC-beta3 inh inactive, KLK7 act conf 64*, EDANS interfere 44* and EDANS interf >70.
For CCOc1ccc(-n2c(COc3ccccc3)nnc2SCC(=O)Nc2ccc(OCc3ccccc3)cc2)cc1 the results were ADAM17 inh 2, PLCg1 inh 2, ADAM10 inh 10, proKLK7 act 0 and PLC-beta3 inh 3.
`C[C@@H]1COc2cc(Br)ccc2S(=O)(=O)N1Cc1cn(CCC2OCCO2)nn1` gave ADAM17 inh 0, PLCg1 inh 2, ADAM10 inh 3, proKLK7 act 0 and PLC-beta3 inh 0.
`CCOc1ccccc1N=c1oc2cc(O)ccc2cc1C(=O)NCC1CCCO1` (stereo not drawn) gave ADAM17 inh inactive, PLCg1 inh inactive, ADAM10 inh inactive, proKLK7 act 88*, PLC-beta3 inh inactive, KLK7 act conf 12 and EDANS interfere 14*.
C=CCc1c(O)c(CC)cc2c(C)cc(=O)oc12 was read as ADAM17 inh inactive, PLCg1 inh inactive, ADAM10 inh inactive, proKLK7 act 90*, PLC-beta3 inh inactive, KLK7 act conf 61* and EDANS interfere 66*.
`O=C(O)c1ccc(N2C(=O)C3ON(c4ccccc4)C(c4ccccc4F)C3C2=O)cc1` (stereo not drawn) gave ADAM17 inh -2, PLCg1 inh -2, ADAM10 inh -4, proKLK7 act 0 and PLC-beta3 inh -1.
For CC(c1ccc(NC(=O)OC(C)(C)C)cc1)c1cn(C)c2ccccc12 (stereo not drawn) the results were ADAM17 inh 3, PLCg1 inh -5, ADAM10 inh 3, proKLK7 act 0 and PLC-beta3 inh -3.
For O=C(COc1ccccc1F)c1ccc(O)cc1O the results were ADAM17 inh -2, PLCg1 inh 0, ADAM10 inh -4, proKLK7 act 1 and PLC-beta3 inh -1.
For O=C(O)c1cc2c(ccc3ccccc32)oc1=O the results were ADAM17 inh inactive, PLCg1 inh -412, ADAM10 inh inactive, proKLK7 act 34*, PLC-beta3 inh inactive, KLK7 act conf 41* and EDANS interfere 42*.
Cc1ccccc1S(=O)(=O)Cc1ccc(C(=O)N2CC(C)CC(C)C2)o1 (stereo not drawn) was read as ADAM17 inh 3, PLCg1 inh -1, ADAM10 inh -4, proKLK7 act 1 and PLC-beta3 inh 0.
Screening CCCNC(=O)c1cc(C2CCCN(S(=O)(=O)c3cccs3)C2)on1 (stereo not drawn) returned ADAM17 inh 1, PLCg1 inh 3, ADAM10 inh -4, proKLK7 act 0 and PLC-beta3 inh 8.
For O=C(CN1CCCC1)Nc1ccc(-c2nc3cc(NC(=O)CN4CCCC4)ccc3o2)cc1 the results were ADAM17 inh -223, PLCg1 inh -363, ADAM10 inh inactive, proKLK7 act 58*, PLC-beta3 inh -470, KLK7 act conf -20 and EDANS interfere -27.
`COc1cc2c(cc1OC)CN(CCC(=O)c1ccc(Br)cc1)CC2` gave ADAM17 inh -22, PLCg1 inh -78, ADAM10 inh -56, proKLK7 act 14*, PLC-beta3 inh -126, KLK7 act conf 7 and EDANS interfere 7.8*.
Screening Cc1cccc2c1-c1sc(C(=O)NCCCN3CCC(C)CC3)cc1CO2 returned ADAM17 inh inactive, PLCg1 inh inactive, ADAM10 inh inactive, proKLK7 act 49*, PLC-beta3 inh inactive, KLK7 act conf 64* and EDANS interfere 65*.
For O=C(C1CC1)C1(C(=O)N2CCOCC2)CC(c2ccccn2)=NO1 (stereo not drawn) the results were ADAM17 inh 1, PLCg1 inh 5, ADAM10 inh 2, proKLK7 act 0 and PLC-beta3 inh 2.
Screening COc1cc(C=Nc2cccc(C)c2)c(O)c([N+](=O)[O-])c1 returned ADAM17 inh -3, PLCg1 inh -3, ADAM10 inh -5, proKLK7 act 0 and PLC-beta3 inh 0.
